The values below come from PubChem BioAssay (EPA / NIEHS).

“And” between values parts separate entries of the source, which are not always exact repeats. Identical values can stand only once. Some compounds were tested as several samples or in several runs, with calls that do not always agree. The source made the active and inactive calls. The calls were made as follows: active = hit-call score of the fitted dose curve at least 0.9, where 1 is the maximum; inactive = score below 0.9.

Read-out in assay [1]: TIMP metallopeptidase inhibitor 1 (TIMP1), TIMP1 (gene 7076)
As to the kind of experiment: BSK_hDFCGF_TIMP1: BioMAP Diversity Plus: hDFCGF Assay for TIMP metallopeptidase inhibitor 1 (TIMP1) Biomarker Activity (AID 2283062). As to conditions: primary human foreskin fibroblasts; actives raise or lower the signal. The method, boiled down: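 Fibroblasts from human foreskin are treated with test chemical and harvested at 24 h. TIMP-1 is quantified by ELISA, and gain or loss of signal is scored against DMSO.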

Read-out in assay [2]: Monokine induced gamma interferon (MIG), CXCL9 (gene 4283)
As to the kind of experiment: BSK_hDFCGF_MIG: BioMAP Diversity Plus: hDFCGF Assay for Monokine induced gamma interferon (MIG) Biomarker Activity (AID 2283063). Conditions: primary human foreskin fibroblasts; actives raise or lower the signal. The method, boiled down:
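MIG signal, determined by ELISA, reflects 24 h chemical exposure of human skin primary fibroblasts. DMSO serves as negative control and baseline.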

Read-out in assay [3]: Vascular cell adhesion molecule 1 (VCAM1), VCAM1 (gene 7412)
Nature of the assay: BSK_hDFCGF_VCAM1: BioMAP Diversity Plus: hDFCGF Assay for Vascular cell adhesion molecule 1 (VCAM1) Biomarker Activity (AID 2283065). Conditions: primary human foreskin fibroblasts; actives raise or lower the signal. The method, boiled down:
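Cells are dosed, cultured for 24 h, then VCAM-1 is quantified by ELISA; signal increases and decreases are both fitted relative to DMSO.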

Read-out in assay [4]: Plasminogen activator inhibitor-1 (PAI1), SERPINE1 (gene 5054)
As to the kind of experiment: BSK_hDFCGF_PAI1: BioMAP Diversity Plus: hDFCGF Assay for Plasminogen activator inhibitor-1 (PAI1) Biomarker Activity (AID 2283066). Conditions: primary human foreskin fibroblasts; actives raise or lower the signal. An outline of the steps: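 PAI-1 levels in human dermal foreskin fibroblasts were quantified by ELISA 24 h after dosing, with gain or loss analysed against DMSO. Overt cytotoxicity was checked by sulforhodamine B total-protein staining in parallel cultures.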

Read-out in assay [5]: Intercellular Adhesion Molecule 1 (ICAM1), ICAM1 (gene 3383)
As to the kind of experiment: BSK_KF3CT_ICAM1: BioMAP Diversity Plus: KF3CT Assay for Intercellular Adhesion Molecule 1 (ICAM1) Biomarker Activity (AID 2283067). As to conditions: primary human keratinocytes with fibroblasts; actives raise or lower the signal. The method, boiled down:
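Dose the keratinocyte/fibroblast co-culture, wait 24 h, measure ICAM-1 by ELISA, then fit increases or decreases against DMSO. Cytotoxicity is checked in parallel cultures by SRB total-protein staining.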

Read-out in assay [6]: Interleukin-1 alpha (IL1a), IL1A (gene 3552)
Nature of the assay: BSK_KF3CT_IL1a: BioMAP Diversity Plus: KF3CT Assay for Interleukin-1 alpha (IL1a) Biomarker Activity (AID 2283070). Conditions: primary human keratinocytes with fibroblasts; actives raise or lower the signal. The method, boiled down: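 IL-1a was detected by ELISA 24 h after chemical treatment of a co-culture of human skin keratinocytes and foreskin fibroblasts. Gain or loss of signal was fitted against the DMSO baseline.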

Read-out in assay [7]: TIMP metallopeptidase inhibitor 2 (TIMP2), TIMP2 (gene 7077)
Nature of the assay: BSK_KF3CT_TIMP2: BioMAP Diversity Plus: KF3CT Assay for TIMP metallopeptidase inhibitor 2 (TIMP2) Biomarker Activity (AID 2283071). Conditions: primary human keratinocytes with fibroblasts; actives raise or lower the signal. An outline of the steps:
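TIMP-2 measured by ELISA at 24 h in human keratinocyte/fibroblast primary co-cultures exposed to chemicals. Both increases and decreases were fitted against DMSO. Parallel cultures were stained with SRB for total protein as an overt-cytotoxicity check.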

Read-out in assay [8]: Transforming growth factor beta 1 (TGFb1), TGFB1 (gene 7040)
Nature of the assay: BSK_KF3CT_TGFb1: BioMAP Diversity Plus: KF3CT Assay for Transforming growth factor beta 1 (TGFb1) Biomarker Activity (AID 2283072). As to conditions: primary human keratinocytes with fibroblasts; actives raise or lower the signal. An outline of the steps:
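ELISA quantifies TGF-b1 at 24 h post-dose in a primary human skin co-culture of keratinocytes and fibroblasts, with gain or loss judged against DMSO. Parallel SRB total-protein staining flags overt cytotoxicity.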

Read-out in assay [9]: C-C motif chemokine 2 (Homo sapiens) (UniProt P13500)
As to the kind of experiment: BSK_KF3CT_MCP1: BioMAP Diversity Plus: KF3CT Assay for Monocyte Chemoattractant Protein 1 (MCP1/CCL2) Biomarker Activity (AID 2283073). As to conditions: primary human keratinocytes with fibroblasts; actives raise or lower the signal. An outline of the steps:
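Keratinocytes and foreskin fibroblasts were co-cultured, dosed with chemical, and sampled 24 h later. MCP-1 was quantified by ELISA, and the endpoint was analyzed with bidirectional fitting using DMSO as negative control.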

Read-out in assay [10]: urokinase plasminogen activator (uPA), PLAU (gene 5328)
As to the kind of experiment: BSK_KF3CT_uPA: BioMAP Diversity Plus: KF3CT Assay for urokinase plasminogen activator (uPA) Biomarker Activity (AID 2283075). Conditions: primary human keratinocytes with fibroblasts; actives raise or lower the signal. An outline of the steps:
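ELISA read-out of uPA 24 h after dosing human skin keratinocytes co-cultured with foreskin fibroblasts. Signal change fitted both ways relative to DMSO; sulforhodamine B on parallel cultures marks overt cytotoxicity.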

Read-out in assay [11]: CD40, CD40 (gene 958)
As to the kind of experiment: BSK_LPS_CD40: BioMAP Diversity Plus: LPS Assay for CD40 Biomarker Activity (AID 2283076). As to conditions: primary human HUVEC with PBMC; actives raise or lower the signal. An outline of the steps: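 CD40 signal, measured by ELISA, is fitted in both directions relative to DMSO vehicle. The system is an LPS-driven human vascular primary co-culture of endothelial cells and PBMC, sampled 24 h after compound addition.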

Read-out in assay [12]: E-selectin (Homo sapiens) (UniProt P16581)
As to the kind of experiment: BSK_LPS_Eselectin: BioMAP Diversity Plus: LPS Assay for Eselectin Biomarker Activity (AID 2283077). As to conditions: primary human HUVEC with PBMC; actives raise or lower the signal. The method, boiled down: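 Signal of E-selectin, detected by ELISA, served as the endpoint; cells were umbilical vein endothelium with PBMC, read 24 h after treatment. DMSO defined baseline, and both increases and decreases were fitted.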

Read-out in assay [13]: Interleukin-8 (IL8), CXCL8 (gene 3576)
As to the kind of experiment: BSK_LPS_IL8: BioMAP Diversity Plus: LPS Assay for Interleukin-8 (IL8) Biomarker Activity (AID 2283078). As to conditions: primary human HUVEC with PBMC; actives raise or lower the signal. The method, boiled down:
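Endothelial cells and PBMC from human donors are co-cultured, treated with chemicals and LPS, then assayed for IL-8 by ELISA after 24 h. Parallel SRB staining (0.1% SRB after 10% TCA fixation, 560 nm) flags cytotoxicity.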

Assay [14] is described as follows: BSK_LPS_SRB: Viability Assessment in the BioMAP Diversity Plus: LPS Assay (AID 2283079).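 Also: total protein by sulforhodamine B absorbance as a cytotoxicity measure; measured one day after compound addition; fitted in both directions against DMSO so loss or gain of signal counts.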 Conditions: primary human HUVEC with PBMC. An outline of the steps: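 Overt cytotoxicity was gauged by sulforhodamine B total-protein staining in a primary human vascular endothelial and mononuclear cell co-culture 24 h post-dosing. Activity was fitted in both directions relative to DMSO.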

Read-out in assay [15]: Interleukin-1 alpha (IL1a), IL1A (gene 3552)
As to the kind of experiment: BSK_LPS_IL1a: BioMAP Diversity Plus: LPS Assay for Interleukin-1 alpha (IL1a) Biomarker Activity (AID 2283080). Conditions: primary human HUVEC with PBMC; actives raise or lower the signal. An outline of the steps: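 Measured: IL-1 alpha via ELISA at 24 h in LPS-activated human umbilical vein endothelium–PBMC co-culture. Baseline: DMSO, bidirectional fitting.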

Read-out in assay [16]: Monocyte Chemoattractant Protein-1 (MCP1), CCL2 (gene 6347)
As to the kind of experiment: BSK_LPS_MCP1: BioMAP Diversity Plus: LPS Assay for Monocyte Chemoattractant Protein-1 (MCP1) Biomarker Activity (AID 2283081). Conditions: primary human HUVEC with PBMC; actives raise or lower the signal. An outline of the steps: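 LPS-stimulated HUVEC/PBMC co-culture; chemical, 24 h; MCP-1 by ELISA; bidirectional fit vs DMSO; cytotoxicity via SRB (0.1% stain, 10% TCA fix, 560 nm) in parallel wells.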

Assay [17] can be described thus: BSK_KF3CT_SRB: Viability Assessment in the BioMAP Diversity Plus: KF3CT Assay (AID 2283069). Conditions: primary human keratinocytes with fibroblasts. The method, boiled down:
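Cytotoxicity was gauged by SRB staining (0.1% SRB, 10% TCA fixation, 560 nm) of parallel cultures at 24 h. The cells were primary human skin keratinocytes co-cultured with fibroblasts, and activity was fitted in both directions against DMSO.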

Read-out in assay [18]: Matrix Metallopeptidase 9 (MMP9), MMP9 (gene 4318)
As to the kind of experiment: BSK_KF3CT_MMP9: BioMAP Diversity Plus: KF3CT Assay for Matrix Metallopeptidase 9 (MMP9) Biomarker Activity (AID 2283074). As to conditions: primary human keratinocytes with fibroblasts; actives raise or lower the signal. The method, boiled down: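 MMP-9 quantified by ELISA after 24 h chemical treatment of primary human skin keratinocyte/fibroblast co-cultures; gain or loss fitted against DMSO, with parallel SRB staining (0.1% SRB, 560 nm) for overt cytotoxicity.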

Read-out in assay [19]: Interferon-gamma inducible Protein 10 (IP10), CXCL10 (gene 3627)
Nature of the assay: BSK_KF3CT_IP10: BioMAP Diversity Plus: KF3CT Assay for Interferon-gamma inducible Protein 10 (IP10) Biomarker Activity (AID 2283068). Conditions: primary human keratinocytes with fibroblasts; actives raise or lower the signal. The method, boiled down:
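Human keratinocyte plus foreskin fibroblast primary co-culture exposed to test chemical for 24 h; IP-10 measured by ELISA. Concentration-response fitted bidirectionally against DMSO control as baseline.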

Chain of E-selectin (Homo sapiens) (P16581 whole entry, looked up): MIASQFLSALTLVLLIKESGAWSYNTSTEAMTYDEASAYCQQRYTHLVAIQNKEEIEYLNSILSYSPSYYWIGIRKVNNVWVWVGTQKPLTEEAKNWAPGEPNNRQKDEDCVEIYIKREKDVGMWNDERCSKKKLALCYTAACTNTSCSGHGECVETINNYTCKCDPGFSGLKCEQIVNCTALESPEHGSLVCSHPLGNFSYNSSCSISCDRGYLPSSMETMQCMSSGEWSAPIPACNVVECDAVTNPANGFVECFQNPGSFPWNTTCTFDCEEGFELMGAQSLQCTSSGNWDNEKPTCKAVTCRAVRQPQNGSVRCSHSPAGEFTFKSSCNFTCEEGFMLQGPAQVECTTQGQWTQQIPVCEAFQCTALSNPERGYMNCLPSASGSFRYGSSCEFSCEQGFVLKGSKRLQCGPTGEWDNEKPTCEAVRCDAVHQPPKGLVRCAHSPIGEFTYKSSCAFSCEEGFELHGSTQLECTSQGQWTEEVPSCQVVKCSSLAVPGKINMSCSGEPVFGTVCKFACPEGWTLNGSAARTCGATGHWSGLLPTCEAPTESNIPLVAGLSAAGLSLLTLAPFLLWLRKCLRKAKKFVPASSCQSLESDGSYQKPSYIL

With `CCCCC(CC)COC(=O)c1ccc(C(=O)OCC(CC)CCCC)cc1` (stereo unspecified), the result in assay [1], in [2], in assay [3], in assay [4], in assay [5] and in [6] was inactive. For the same compound, the result in assay [7], in [8], in assay [9], in [10], in [11] and in [12] was inactive. The result in assay [13], in assay [14], in assay [15] and in [16] was inactive.
Regarding `Cc1c(-c2cccnc2)c2ccccc2n1CCCCC(=O)O`, the result in [1], in [2], in assay [3], in assay [4], in assay [5] and in assay [17] was inactive. Also, the outcome in assay [6], in assay [8], in assay [9], in [18], in [10] and in assay [11] was inactive. Besides, the outcome in [12], in assay [13], in assay [14], in [15] and in assay [16] was inactive.
Regarding `CCCCCCCCCCCCCCCO`, the result in [1], in assay [2], in assay [4], in assay [5], in [6] and in [8] was inactive. In addition, the result in [9], in assay [18], in assay [10], in assay [12] and in assay [16] was inactive. Moreover, the AC50 in assay [11] is 33.6 µM (active); in assay [13], 31.1 µM (active); in assay [14] it was 31.7 µM (active); in [15] it was 31.9 µM (active).
With `Cn1cnc([N+](=O)[O-])c1Sc1ncnc2nc[nH]c12`, the result in assay [1], in assay [2], in assay [4], in assay [5], in assay [19] and in assay [17] was inactive. Further, the result in assay [6], in [8], in assay [9], in [10], in assay [11] and in [12] was inactive. In addition, the result in assay [13], in [14], in assay [15] and in [16] was inactive. Moreover, the half-maximal activity concentration (AC50) in assay [4] is 11.7 µM (active); in [11], 26.9 µM (active) and 4.17 µM (active).
